Measured values taken from PubChem BioAssay.
Activity calls are given as the source filed them.

Legend:
[1] = tested on: PRMT1 (protein arginine N-methyltransferase 1); test: PRMT1 binders on small-molecule microarrays, primary screen, biochemical, small-molecule microarray, 635 nm fluorescence (AID 1088); conditions: small-molecule microarray binding, higher = more signal;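 further: binding of Prmt1 protein to compounds spotted on small-molecule microarray slides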
[2] = yeast growth modulation, basal conditions, primary screen, YJM789 clinical isolate, OD600, 24 h (AID 1089);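 further: growth of clinical yeast isolate S. cerevisiae YJM 789 seeded 1000 cells per well; test concentration not given here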; conditions: S. cerevisiae YJM789 growth, higher = more signal, called active from +8 up or from −8 down
[3] = fission yeast growth modulation, primary screen, strain 972, OD600, 24 h, no modulator (AID 1090);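 further: basal condition with compound alone and no growth modifier present; test concentration not given here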; conditions: S. pombe 972 growth, higher = more signal, called active from +8 up or from −8 down
[4] = S. cerevisiae growth modulation with rapamycin, primary screen, strain BY4716, OD600, 96 h (AID 1091); conditions: higher = more signal, called active from +8 up or from −8 down; further: test concentration not given here
[5] = target: Torsin-1A-interacting protein 2 (Homo sapiens) (UniProt Q8NFQ8); test: LULL1 binders on small-molecule microarray, primary screen, cell lysate, human LULL1 lysate, 635/667 nm fluorescence (AID 1092); conditions: hLULL1 lysate binding, 635 nm fluorescence, higher = more signal;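 further: probe is lysate of COS7 cells overexpressing human LULL1; score merges per-feature 667 nm fluorescence with signal-to-noise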
Chain of Torsin-1A-interacting protein 2 (Homo sapiens) (Q8NFQ8 whole entry, looked up): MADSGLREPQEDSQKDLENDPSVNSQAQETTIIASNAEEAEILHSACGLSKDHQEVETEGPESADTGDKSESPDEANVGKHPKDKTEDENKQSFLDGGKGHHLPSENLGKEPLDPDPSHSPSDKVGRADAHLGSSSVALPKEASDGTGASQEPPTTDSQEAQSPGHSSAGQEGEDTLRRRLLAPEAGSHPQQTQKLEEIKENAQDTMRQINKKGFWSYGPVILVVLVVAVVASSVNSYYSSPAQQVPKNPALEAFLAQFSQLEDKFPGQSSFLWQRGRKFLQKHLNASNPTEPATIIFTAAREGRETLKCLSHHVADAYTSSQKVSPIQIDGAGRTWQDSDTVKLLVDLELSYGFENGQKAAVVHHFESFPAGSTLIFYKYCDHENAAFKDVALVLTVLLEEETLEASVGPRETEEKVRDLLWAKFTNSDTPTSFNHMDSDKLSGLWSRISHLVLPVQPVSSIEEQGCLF

[6] = E. coli growth modulation, two-sided OD650, primary screen, E. coli filamentation project, strain DRC41, 24 h (AID 1093); conditions: OD650, 24 h, higher = more signal, called active from +8 up or from −8 down;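 further: MC1000 strain lacking acrAB efflux and sulA so SOS filamentation is blocked; test concentration not given here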
[7] = small-molecule microarray binders of probe aLefty2, primary screen, biochemical, biotinylated probe, 635/667 nm fluorescence (AID 1094); conditions: higher = more signal;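 further: score merges spot fluorescence near 667 nm with spot signal-to-noise ratio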
[8] = tested on: Noggin (protein binding on small-molecule microarray); test: Noggin binders on small-molecule microarray, primary screen, biochemical, 635/667 nm fluorescence (AID 1095); conditions: 635 nm fluorescence, higher = more signal;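 further: score merges 667 nm feature fluorescence with signal to noise over triplicate slides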
[9] = target: Neurogenic locus notch homolog protein 3 (Homo sapiens) (UniProt Q9UM47); test: NOTCH3 binders on small-molecule microarray, primary screen, biochemical, 635/667 nm fluorescence (AID 1096); conditions: NOTCH3 binding, 635 nm fluorescence, higher = more signal
Chain of Neurogenic locus notch homolog protein 3 (Homo sapiens) (Q9UM47 whole entry, looked up): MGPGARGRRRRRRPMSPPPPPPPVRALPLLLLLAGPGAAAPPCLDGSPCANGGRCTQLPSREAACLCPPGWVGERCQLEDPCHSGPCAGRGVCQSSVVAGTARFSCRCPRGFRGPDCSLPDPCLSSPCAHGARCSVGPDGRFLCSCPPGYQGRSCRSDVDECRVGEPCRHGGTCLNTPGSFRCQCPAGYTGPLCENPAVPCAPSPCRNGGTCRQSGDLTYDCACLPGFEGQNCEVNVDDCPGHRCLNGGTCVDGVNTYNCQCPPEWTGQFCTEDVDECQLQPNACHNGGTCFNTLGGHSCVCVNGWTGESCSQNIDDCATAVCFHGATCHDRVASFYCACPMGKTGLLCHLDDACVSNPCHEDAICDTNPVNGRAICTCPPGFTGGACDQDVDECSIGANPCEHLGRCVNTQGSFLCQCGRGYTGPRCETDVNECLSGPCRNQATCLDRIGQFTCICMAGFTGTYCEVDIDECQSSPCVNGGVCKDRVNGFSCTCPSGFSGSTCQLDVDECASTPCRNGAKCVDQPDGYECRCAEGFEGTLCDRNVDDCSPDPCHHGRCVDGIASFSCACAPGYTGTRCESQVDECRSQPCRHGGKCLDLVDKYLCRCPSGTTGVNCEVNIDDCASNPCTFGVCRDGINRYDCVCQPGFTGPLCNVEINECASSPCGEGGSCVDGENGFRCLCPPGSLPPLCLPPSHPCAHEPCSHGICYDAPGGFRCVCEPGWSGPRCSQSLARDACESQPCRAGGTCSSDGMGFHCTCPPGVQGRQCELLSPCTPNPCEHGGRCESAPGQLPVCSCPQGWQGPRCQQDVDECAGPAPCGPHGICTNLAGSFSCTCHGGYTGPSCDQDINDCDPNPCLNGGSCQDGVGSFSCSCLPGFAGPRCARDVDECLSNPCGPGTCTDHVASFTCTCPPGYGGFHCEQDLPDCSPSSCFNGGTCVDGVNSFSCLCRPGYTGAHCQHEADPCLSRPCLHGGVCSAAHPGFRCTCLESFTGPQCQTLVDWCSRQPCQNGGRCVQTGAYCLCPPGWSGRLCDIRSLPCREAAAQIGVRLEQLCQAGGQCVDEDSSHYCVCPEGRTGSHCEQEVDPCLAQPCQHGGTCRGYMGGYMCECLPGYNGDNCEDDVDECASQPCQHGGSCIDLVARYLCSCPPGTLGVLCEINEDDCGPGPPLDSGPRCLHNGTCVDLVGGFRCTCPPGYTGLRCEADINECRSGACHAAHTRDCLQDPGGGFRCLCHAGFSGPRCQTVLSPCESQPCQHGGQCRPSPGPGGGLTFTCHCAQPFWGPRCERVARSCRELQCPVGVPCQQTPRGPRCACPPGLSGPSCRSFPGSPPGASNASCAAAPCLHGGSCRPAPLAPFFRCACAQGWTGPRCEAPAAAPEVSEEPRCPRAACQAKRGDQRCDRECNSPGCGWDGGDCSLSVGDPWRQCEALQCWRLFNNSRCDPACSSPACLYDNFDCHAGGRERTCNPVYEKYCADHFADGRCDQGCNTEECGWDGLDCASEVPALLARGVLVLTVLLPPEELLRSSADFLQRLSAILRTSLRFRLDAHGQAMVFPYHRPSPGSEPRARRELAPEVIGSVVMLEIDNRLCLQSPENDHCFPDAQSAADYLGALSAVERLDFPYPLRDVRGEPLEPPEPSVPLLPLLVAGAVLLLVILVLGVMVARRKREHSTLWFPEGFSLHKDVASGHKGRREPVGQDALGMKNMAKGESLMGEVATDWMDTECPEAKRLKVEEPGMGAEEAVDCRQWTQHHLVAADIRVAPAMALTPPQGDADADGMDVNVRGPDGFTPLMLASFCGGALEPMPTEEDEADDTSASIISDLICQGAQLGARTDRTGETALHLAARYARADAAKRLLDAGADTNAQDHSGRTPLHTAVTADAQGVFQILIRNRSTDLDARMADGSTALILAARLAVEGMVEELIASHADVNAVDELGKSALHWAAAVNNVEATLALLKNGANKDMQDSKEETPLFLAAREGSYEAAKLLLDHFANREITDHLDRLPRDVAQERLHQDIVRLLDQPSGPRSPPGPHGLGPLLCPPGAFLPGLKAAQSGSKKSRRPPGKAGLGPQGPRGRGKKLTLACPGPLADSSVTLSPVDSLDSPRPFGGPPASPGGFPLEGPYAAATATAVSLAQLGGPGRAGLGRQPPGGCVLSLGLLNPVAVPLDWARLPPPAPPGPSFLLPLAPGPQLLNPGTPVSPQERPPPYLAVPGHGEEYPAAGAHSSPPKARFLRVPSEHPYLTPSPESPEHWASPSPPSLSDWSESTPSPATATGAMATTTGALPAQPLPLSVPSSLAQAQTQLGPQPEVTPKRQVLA

[10] = small-molecule microarray binders of probe aEGFR, primary screen, biochemical, biotinylated probe, 635/667 nm fluorescence (AID 1097); conditions: higher = more signal;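 further: probe is a biotinylated anti-EGFR antibody binding compounds printed on slides; score combines fluorescence near 667 nm and signal to noise of each spot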
[11] = tested on: Plasmodium falciparum Sir2 (PF13_0152, Sir2A); test: pfSir2 binders on small-molecule microarrays, primary screen, biochemical, small-molecule microarray, 635 nm fluorescence (AID 1098); conditions: small-molecule microarray binding, fluorescence 635 nm; higher = more signal;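 further: score merges spot fluorescence intensity with its signal-to-noise ratio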
[12] = small-molecule microarray binders of probe aDKK1, primary screen, biochemical, biotinylated probe, 635/667 nm fluorescence (AID 1099); conditions: higher = more signal;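 further: score merges 667nm spot fluorescence with signal to noise across triplicate slides; reference of the scale not given here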
[13] = small-molecule microarray binders of probe aCHRDL2, primary screen, biochemical, biotinylated probe, 635/667 nm fluorescence (AID 1100); conditions: higher = more signal
[14] = splicing luciferase reporter signal modulators, primary screen, spliceosome inhibition project, cell-based, HEK293, splice +/- reporter (AID 1101); conditions: luminescence, 24 h, higher = more signal, called active from +8 up or from −8 down;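 further: HEK293 cells carrying a splicing-competent luciferase reporter gene; test concentration not given here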
[15] = target: Fibroblast growth factor 10 (Homo sapiens) (UniProt O15520); test: FGF10 binders on small-molecule microarrays, primary screen, biochemical, small-molecule microarray, 635 nm fluorescence (AID 1102); conditions: FGF10 binding, fluorescence 635 nm, higher = more signal
Chain of Fibroblast growth factor 10 (Homo sapiens) (O15520 whole entry, looked up): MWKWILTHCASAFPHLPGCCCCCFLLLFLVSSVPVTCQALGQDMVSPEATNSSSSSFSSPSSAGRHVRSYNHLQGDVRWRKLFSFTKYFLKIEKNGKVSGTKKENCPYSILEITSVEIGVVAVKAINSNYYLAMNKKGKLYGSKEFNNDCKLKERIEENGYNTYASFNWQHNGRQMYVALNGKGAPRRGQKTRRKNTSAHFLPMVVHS

[16] = tested on: glycogen synthase kinase-3 (GSK3A per assay name; protocol says GSK3B); test: GSK3 binders on small-molecule microarrays, primary screen, biochemical, small-molecule microarray, 635 nm fluorescence, GSK3A (AID 1103); conditions: small-molecule microarray binding, fluorescence 635 nm; higher = more signal; further: the record names both GSK3A and GSK3B
[17] = target: Epidermal growth factor receptor (Homo sapiens) (UniProt P00533); test: EGFR binders on small-molecule microarrays, primary screen, biochemical, small-molecule microarray, 635 nm fluorescence (AID 1104); conditions: EGFR binding, higher = more signal;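 further: score merges 667 nm emission intensity with spot signal to noise over triplicate slides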
Chain of Epidermal growth factor receptor (Homo sapiens) (P00533 whole entry, looked up): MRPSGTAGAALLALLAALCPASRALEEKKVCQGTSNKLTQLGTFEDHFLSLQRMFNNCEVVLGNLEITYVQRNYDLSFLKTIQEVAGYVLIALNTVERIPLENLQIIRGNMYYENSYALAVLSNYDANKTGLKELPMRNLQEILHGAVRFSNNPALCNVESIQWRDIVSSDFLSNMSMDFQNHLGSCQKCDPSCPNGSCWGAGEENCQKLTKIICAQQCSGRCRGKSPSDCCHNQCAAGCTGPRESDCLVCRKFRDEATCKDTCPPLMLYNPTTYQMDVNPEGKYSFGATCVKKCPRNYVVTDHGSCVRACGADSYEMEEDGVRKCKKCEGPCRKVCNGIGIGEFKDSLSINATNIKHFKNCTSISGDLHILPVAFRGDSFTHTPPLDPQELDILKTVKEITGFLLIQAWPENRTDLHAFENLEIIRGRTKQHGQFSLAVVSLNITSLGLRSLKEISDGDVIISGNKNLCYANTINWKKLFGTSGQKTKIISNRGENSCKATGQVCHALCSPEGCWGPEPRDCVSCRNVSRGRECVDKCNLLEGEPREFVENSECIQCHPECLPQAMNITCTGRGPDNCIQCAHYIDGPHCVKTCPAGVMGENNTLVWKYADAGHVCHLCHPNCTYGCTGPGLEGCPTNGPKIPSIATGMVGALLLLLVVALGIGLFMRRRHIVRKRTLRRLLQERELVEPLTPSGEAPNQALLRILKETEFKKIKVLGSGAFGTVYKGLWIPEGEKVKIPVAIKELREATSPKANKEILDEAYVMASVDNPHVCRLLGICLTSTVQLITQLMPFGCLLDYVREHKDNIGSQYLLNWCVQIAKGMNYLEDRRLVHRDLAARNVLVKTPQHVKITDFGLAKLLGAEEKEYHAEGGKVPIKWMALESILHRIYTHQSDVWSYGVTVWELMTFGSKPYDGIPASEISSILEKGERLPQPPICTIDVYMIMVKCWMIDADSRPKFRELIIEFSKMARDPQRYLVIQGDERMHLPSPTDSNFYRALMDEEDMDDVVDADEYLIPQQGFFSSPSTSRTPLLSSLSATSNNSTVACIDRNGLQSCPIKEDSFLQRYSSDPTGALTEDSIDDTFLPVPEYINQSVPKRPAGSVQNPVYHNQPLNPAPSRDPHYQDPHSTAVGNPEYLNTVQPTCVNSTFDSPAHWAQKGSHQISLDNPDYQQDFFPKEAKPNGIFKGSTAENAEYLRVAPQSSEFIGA

[18] = target: Follistatin-related protein 3 (Homo sapiens) (UniProt O95633); test: FSTL3 binders on small-molecule microarrays, primary screen, biochemical, small-molecule microarray, 635 nm fluorescence (AID 1105); conditions: FSTL3 binding, higher = more signal;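 further: score merges emission near 667 nm and signal to noise per printed spot across three slides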
Chain of Follistatin-related protein 3 (Homo sapiens) (O95633 whole entry, looked up): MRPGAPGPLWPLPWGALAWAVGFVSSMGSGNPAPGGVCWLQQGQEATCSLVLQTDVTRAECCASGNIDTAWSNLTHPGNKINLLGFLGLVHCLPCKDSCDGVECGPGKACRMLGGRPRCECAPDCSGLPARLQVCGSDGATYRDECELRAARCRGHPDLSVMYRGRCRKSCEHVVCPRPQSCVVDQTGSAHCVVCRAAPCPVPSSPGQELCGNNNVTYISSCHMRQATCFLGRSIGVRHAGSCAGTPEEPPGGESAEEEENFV

[19] = target: Dickkopf-related protein 1 (Homo sapiens) (UniProt O94907); test: DKK1 binders on small-molecule microarrays, primary screen, biochemical, small-molecule microarray, 635 nm fluorescence scan (AID 1106); conditions: DKK1 binding, higher = more signal;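 further: score merges emission near 667 nm with signal to noise over three replicate slides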
Chain of Dickkopf-related protein 1 (Homo sapiens) (O94907 whole entry, looked up): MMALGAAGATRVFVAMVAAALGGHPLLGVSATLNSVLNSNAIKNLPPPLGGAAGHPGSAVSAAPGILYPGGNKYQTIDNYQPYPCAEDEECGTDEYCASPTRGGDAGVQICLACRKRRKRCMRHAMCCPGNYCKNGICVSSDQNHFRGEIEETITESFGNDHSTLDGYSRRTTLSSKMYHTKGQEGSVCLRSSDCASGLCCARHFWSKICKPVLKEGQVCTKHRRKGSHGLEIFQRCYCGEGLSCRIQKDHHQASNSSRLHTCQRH

[20] = tested on: Inhibin beta A chain (activin A); test: INHBA (activin A) binders on microarrays, primary screen, biochemical, small-molecule microarray, 635 nm fluorescence scan (AID 1107); conditions: small-molecule microarray binding, higher = more signal;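 further: mouse activin A protein probed at 4.33 µg/mL on printed slides; score merges bound-protein fluorescence near 667 nm with spot signal-to-noise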

SMILES | composite z-score [1] | z-score [2] | z-score [3] | z-score [4] | composite z-score [5] | z-score [6] | composite z-score [7] | composite z-score [8] | composite z-score [9] | composite z-score [10] | composite z-score [11] | composite z-score [12] | composite z-score [13] | z-score [14] | composite z-score [15] | composite z-score [16] | composite z-score [17] | composite z-score [18] | composite z-score [19] | composite z-score [20]
C=C(CCCC)C(=O)CC[C@H](OC(C)=O)c1ccc(CO)o1 | 1.47 | 1.04 (inactive) | -1.43 (inactive) | -0.181 (inactive) | 0.616 | 1.38 (inactive) | -0.0339 | 0.53 | 0.137 | -0.182 | 0.621 | -0.402 | -0.456 | -1.14 (inactive) | 0.123 | 0.2 | -0.567 | -0.139 | -0.0639 | 1.24
O=C1C2C=CC(C(O)c3cccc4ccccc34)N(n3cnnc3)C2C(=O)N1Cc1ccccc1 (stereo not given) | -0.117 | -26.6 (active) | -16.1 (active) | -0.0039 (inactive) | 0.846 | -1.18 (inactive) | 0.93 | 0.56 | 0.467 | 0.804 | 0.161 | 1.72 | 0.8 | 0.228 (inactive) | 0.975 | -0.181 | 0.402 | 0.529 | -0.13 | 0.668
O=C1O[C@@H](c2ccccc2)[C@@H](c2ccccc2)N2[C@@H](c3ccc(O)cc3)[C@]3(C(=O)Nc4ccc(C#CCCO)cc43)[C@@H](C(=O)N3CCCCCCC3)[C@H]12 | 1.55 | 0.36 (inactive) | 0.67 (inactive) | 1.51 (inactive) | 3.5 | -0.306 (inactive) | 1.26 | 1.48 | 0.939 | 0.079 | 1.83 | 1.7 | 1.07 | 0.62 (inactive) | 0.837 | 0.78 | 0.201 | 1.43 | 0.843 | 1.67
COCCOC(=O)N1C(=O)[C@@]2(c3ccccc31)[C@H](c1ccc(O)cc1)N1[C@H](c3ccccc3)[C@H](c3ccccc3)OC(=O)[C@H]1[C@@H]2C(N)=O | -0.0183 | 0.396 (inactive) | -0.153 (inactive) | 0.549 (inactive) | 2.35 | -0.29 (inactive) | -0.126 | -0.678 | -0.474 | -0.16 | 0.394 | -0.374 | 0.679 | 0.435 (inactive) | -0.422 | -1.11 | -0.608 | -0.821 | -1.17 | -0.249
COCCCNC(=O)[C@@]1(C)c2ccccc2C(=O)N(Cc2ccccc2)[C@H]1c1ccc(CO)cc1 | 1.46 | -0.21 (inactive) | -1.31 (inactive) | -0.0048 (inactive) | 3.43 | -0.336 (inactive) | -0.11 | -0.694 | 0.0118 | -0.168 | 1.43 | -0.0769 | 1.02 | -0.626 (inactive) | -0.398 | -0.595 | -0.848 | -1.03 | -1.76 | -0.79
CN1C(=O)C2C=CC(C(O)c3ccccc3)N(NC(=O)OC(C)(C)C)C2C1=O (stereo not given) | 0.408 | 0.382 (inactive) | 1.52 (inactive) | 1.45 (inactive) | 2.93 | -0.828 (inactive) | 0.0875 | -0.201 | 0.497 | 0.0182 | 0.782 | 0.153 | 0.455 | 1.54 (inactive) | 0.35 | 0.459 | -0.043 | -0.0889 | -0.237 | 0.375
C=CCC(OC(C)=O)[C@@H]1[C@@H](N(Cc2ccc(-c3ccccc3)cc2)C(=O)c2ccc(C)cc2)c2cc(OCCCO)ccc2N1C(=O)c1ccc2ccccc2n1 (stereo not given in full) | -0.11 | -2.47 (inactive) | -0.772 (inactive) | -1.15 (inactive) | 0.209 | 1.95 (inactive) | 0.407 | -0.267 | -0.197 | -0.0836 | -0.124 | -0.053 | 0.529 | -1.84 (inactive) | -0.0241 | -0.609 | -0.236 | -0.374 | -0.144 | 1.39
CCN(CC)c1ccc(N2CC=CC34O[C@@H]5C=CCOC(=O)[C@@H]5[C@H]3C(=O)N(CCCCCO)[C@@H]4C2=O)cc1 (stereo not given in full) | -0.456 | -0.821 (inactive) | -1.3 (inactive) | -0.522 (inactive) | 2.74 | 1.29 (inactive) | -0.138 | -0.769 | -0.589 | -0.201 | 1.85 | -0.0647 | 0.682 | 0.223 (inactive) | 0.126 | -0.453 | -1.53 | -1.22 | -0.413 | 1.1
CN(C)CCCC[C@@H]1NC(=O)[C@@H]2C[C@H](C(=O)NCc3ccc(F)cc3)[C@H](c3cccc(OCCO)c3)N2C1=O | 1.55 | -0.65 (inactive) | -1.41 (inactive) | -0.663 (inactive) | 2.96 | -0.0129 (inactive) | 0.823 | 1.97 | 1.11 | -0.0953 | 1.17 | 0.0666 | 0.0708 | -0.815 (inactive) | 1.36 | 0.833 | 0.267 | 1.17 | 0.314 | -0.218
COC(=O)[C@@]1(Cc2ccc(F)cc2)[C@H]2c3cc(C(=O)N(C)C)n(CCc4c[nH]c5ccc(OC)cc45)c3C[C@H]2CN1C(=O)c1ccccc1 | 0.84 | 0.12 (inactive) | -0.331 (inactive) | 0.342 (inactive) | 3.17 | -1.47 (inactive) | 0.809 | -0.682 | 0.0599 | 0.341 | -0.138 | 1.76 | 1.31 | -2.71 (inactive) | -0.162 | 0.27 | -0.446 | -0.108 | -1.73 | 0.812
